# Results taken from publication PMC7862700, “An all-to-all approach to the identification of sequence-specific readers for epigenetic DNA modifications on cytosine”.
# Assays:
# Test in all cases: DAPPL (digital affinity profiling via proximity ligation, sequencing); 10 mM Tris-HCl pH 7.5, 50 mM NaCl, 1 mM DTT, 4% glycerol, room temperature, 30 min; GST-TFs on glutathione beads, 16-mer random dsDNA library, 0.1% formaldehyde crosslink after washing; high values mean tight binding
# FLI1 = target: T1, FLI1 (Homo sapiens, UniProt Q01543 1-452); conditions: protein: recombinant; tags: N-terminal GST; dsDNA, one strand shown
# T1 sequence: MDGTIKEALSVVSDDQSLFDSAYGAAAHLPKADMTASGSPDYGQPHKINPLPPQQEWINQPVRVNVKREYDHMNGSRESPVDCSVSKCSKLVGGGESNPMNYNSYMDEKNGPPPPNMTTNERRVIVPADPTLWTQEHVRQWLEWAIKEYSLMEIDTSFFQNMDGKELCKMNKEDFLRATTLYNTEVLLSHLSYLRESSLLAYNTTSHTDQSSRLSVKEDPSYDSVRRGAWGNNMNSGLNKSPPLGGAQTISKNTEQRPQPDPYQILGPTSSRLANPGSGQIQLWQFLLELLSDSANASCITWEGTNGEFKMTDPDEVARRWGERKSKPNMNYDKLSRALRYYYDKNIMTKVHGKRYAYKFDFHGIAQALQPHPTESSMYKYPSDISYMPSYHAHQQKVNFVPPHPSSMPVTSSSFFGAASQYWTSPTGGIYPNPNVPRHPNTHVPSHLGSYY
# Summary of the method: (§1)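 Each value of binding signal is a hexamer's read frequency for a factor divided by the same hexamer's frequency in the tag-only sample. Barcoded, bead-captured GST fusions of human transcription factors made in yeast were pooled with that sample and incubated with 200 nmole of a random double-stranded 16-mer DNA library in Tris/NaCl/DTT/glycerol buffer at room temperature for 30 min. Washing, 0.1% formaldehyde crosslinking, proximity ligation, PCR and Illumina NextSeq500 sequencing followed.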
# ELK1 = target: T2, ELK1 (Homo sapiens, UniProt P19419 1-428); conditions: protein: recombinant; tags: N-terminal GST; dsDNA, one strand shown
# T2 sequence: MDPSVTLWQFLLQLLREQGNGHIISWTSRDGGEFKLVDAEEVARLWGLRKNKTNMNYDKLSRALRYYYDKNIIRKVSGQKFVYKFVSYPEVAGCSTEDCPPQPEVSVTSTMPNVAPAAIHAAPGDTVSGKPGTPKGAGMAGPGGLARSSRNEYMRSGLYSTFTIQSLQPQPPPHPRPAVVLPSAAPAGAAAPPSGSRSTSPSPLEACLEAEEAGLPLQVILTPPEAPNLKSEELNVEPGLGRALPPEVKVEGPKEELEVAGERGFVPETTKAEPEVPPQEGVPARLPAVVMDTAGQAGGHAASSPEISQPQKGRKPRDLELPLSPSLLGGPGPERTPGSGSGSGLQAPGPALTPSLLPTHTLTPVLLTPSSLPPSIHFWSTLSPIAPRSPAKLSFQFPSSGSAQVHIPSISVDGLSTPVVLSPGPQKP
# Summary of the method: as §1
# GABPA = target: T3, GABPA (Homo sapiens, UniProt Q06546 1-454); conditions: protein: recombinant; tags: N-terminal GST; dsDNA, one strand shown
# T3 sequence: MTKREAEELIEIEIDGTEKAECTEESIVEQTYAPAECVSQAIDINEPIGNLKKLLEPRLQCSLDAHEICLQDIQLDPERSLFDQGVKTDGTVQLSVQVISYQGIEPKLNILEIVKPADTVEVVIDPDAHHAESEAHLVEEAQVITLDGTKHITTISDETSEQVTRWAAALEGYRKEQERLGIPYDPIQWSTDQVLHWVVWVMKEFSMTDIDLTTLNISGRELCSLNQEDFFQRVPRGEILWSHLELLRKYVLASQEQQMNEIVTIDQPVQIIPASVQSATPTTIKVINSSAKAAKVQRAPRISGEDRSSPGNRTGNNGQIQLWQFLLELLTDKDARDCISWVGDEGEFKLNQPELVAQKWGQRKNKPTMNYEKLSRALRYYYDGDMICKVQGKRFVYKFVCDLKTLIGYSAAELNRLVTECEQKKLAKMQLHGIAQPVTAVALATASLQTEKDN
# Summary of the method: as §1
# ERG = target: T4, ERG (Homo sapiens, UniProt P11308 1-479); conditions: protein: recombinant; tags: N-terminal GST; dsDNA, one strand shown
# T4 sequence: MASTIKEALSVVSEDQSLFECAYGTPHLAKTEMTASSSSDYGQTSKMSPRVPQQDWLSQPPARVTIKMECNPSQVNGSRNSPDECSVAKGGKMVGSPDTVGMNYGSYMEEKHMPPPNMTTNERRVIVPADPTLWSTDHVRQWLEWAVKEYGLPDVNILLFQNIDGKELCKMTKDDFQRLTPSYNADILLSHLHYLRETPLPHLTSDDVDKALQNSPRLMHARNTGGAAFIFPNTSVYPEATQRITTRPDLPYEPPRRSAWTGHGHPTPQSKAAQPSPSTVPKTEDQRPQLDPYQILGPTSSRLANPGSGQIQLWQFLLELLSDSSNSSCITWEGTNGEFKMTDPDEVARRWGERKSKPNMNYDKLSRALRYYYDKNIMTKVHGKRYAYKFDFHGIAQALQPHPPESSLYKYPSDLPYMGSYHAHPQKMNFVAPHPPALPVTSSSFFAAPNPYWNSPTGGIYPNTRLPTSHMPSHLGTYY
# Summary of the method: as §1
# ELF1 = ELF1 (Homo sapiens, UniProt P32519 1-619); conditions: protein: recombinant; tags: N-terminal GST; dsDNA, one strand shown
# Chain of ELF1 (P32519 whole entry): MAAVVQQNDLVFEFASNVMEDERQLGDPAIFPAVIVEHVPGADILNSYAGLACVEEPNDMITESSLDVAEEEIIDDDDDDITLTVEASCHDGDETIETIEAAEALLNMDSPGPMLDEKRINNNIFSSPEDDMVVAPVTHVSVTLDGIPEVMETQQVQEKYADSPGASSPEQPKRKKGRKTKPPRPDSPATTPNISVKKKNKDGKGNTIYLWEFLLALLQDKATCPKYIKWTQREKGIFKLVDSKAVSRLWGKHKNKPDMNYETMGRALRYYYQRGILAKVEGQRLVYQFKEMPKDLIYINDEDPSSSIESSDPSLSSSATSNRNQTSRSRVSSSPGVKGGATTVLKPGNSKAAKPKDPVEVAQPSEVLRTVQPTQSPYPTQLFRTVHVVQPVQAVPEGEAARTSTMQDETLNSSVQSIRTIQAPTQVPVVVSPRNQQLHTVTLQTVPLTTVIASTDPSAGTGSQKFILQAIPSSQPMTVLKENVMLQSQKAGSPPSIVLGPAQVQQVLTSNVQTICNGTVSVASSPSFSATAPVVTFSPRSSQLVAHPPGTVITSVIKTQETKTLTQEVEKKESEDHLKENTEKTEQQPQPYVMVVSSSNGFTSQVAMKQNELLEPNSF
# Summary of the method: as §1
# EHF = target: T5, EHF (Homo sapiens, UniProt Q9NZC4 1-300); conditions: protein: recombinant; tags: N-terminal GST; dsDNA, one strand shown
# T5 sequence: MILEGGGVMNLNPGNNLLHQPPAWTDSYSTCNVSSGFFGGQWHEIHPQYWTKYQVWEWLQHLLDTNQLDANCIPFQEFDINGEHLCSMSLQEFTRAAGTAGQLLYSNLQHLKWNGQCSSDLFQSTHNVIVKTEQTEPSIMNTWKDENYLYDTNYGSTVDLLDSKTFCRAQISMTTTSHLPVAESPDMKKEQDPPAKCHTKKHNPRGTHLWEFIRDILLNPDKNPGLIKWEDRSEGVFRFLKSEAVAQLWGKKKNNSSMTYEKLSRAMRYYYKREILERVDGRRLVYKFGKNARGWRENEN
# Summary of the method: as §1
# SPI1 = SPI1 (Homo sapiens, UniProt P17947 1-270); conditions: protein: recombinant; tags: N-terminal GST; dsDNA, one strand shown
# Summary of the method: as §1
# SPIB = SPIB (Homo sapiens, UniProt Q01892 1-262); conditions: protein: recombinant; tags: N-terminal GST; dsDNA, one strand shown
# Chain of SPIB (Q01892 whole entry): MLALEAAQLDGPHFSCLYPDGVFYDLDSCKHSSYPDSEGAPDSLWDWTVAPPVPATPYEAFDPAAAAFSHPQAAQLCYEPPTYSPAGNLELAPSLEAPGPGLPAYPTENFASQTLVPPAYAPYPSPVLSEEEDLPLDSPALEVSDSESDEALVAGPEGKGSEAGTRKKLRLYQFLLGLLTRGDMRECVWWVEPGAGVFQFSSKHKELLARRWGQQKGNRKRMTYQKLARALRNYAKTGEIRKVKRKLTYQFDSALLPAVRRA
# Summary of the method: as §1
# ELK3 = target: T6, ELK3 (Homo sapiens, UniProt P41970 1-407); conditions: protein: recombinant; tags: N-terminal GST; dsDNA, one strand shown
# T6 sequence: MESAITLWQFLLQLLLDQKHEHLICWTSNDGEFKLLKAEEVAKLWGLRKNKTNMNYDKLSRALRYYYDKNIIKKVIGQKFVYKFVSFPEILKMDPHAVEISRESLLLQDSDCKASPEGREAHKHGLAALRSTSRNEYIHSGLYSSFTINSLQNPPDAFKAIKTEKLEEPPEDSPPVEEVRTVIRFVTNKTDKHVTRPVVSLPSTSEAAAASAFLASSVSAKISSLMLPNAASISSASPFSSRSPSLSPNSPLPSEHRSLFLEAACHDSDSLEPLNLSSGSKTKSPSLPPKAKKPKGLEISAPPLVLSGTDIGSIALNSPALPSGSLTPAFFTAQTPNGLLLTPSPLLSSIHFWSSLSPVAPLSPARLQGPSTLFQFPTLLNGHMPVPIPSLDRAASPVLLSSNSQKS
# Summary of the method: as §1
# FEV = target: T7, FEV (Homo sapiens, UniProt Q99581 1-238); conditions: protein: recombinant; tags: N-terminal GST; dsDNA, one strand shown
# T7 sequence: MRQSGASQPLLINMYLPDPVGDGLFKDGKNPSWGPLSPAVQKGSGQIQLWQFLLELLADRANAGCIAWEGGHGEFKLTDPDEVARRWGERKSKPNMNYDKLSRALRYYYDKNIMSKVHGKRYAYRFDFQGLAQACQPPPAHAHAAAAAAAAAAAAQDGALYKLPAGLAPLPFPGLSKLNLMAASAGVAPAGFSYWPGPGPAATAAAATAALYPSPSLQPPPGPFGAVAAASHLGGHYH
# Summary of the method: as §1
# ETV5 = ETV5 (Homo sapiens, UniProt P41161 1-510); conditions: protein: recombinant; tags: N-terminal GST; dsDNA, one strand shown
# Chain of ETV5 (P41161 whole entry): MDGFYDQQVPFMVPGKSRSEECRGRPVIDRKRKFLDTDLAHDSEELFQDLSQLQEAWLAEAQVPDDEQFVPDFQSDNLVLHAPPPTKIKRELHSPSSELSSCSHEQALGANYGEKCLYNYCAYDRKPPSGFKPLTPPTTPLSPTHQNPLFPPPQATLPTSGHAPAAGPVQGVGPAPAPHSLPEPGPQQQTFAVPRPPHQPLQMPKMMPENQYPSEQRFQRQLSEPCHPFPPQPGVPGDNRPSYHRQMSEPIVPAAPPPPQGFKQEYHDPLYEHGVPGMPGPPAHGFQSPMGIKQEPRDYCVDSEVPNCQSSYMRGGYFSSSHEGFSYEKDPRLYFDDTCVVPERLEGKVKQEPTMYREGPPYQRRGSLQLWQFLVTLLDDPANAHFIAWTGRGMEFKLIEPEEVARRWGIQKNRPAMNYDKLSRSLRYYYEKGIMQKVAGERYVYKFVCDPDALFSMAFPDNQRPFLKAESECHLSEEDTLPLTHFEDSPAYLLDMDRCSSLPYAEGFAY
# Summary of the method: as §1
# HSF1 = HSF1 (Homo sapiens, UniProt Q00613 1-529); conditions: protein: recombinant; tags: N-terminal GST; chain copies: 3; dsDNA, one strand shown
# Chain of HSF1 (Q00613 whole entry): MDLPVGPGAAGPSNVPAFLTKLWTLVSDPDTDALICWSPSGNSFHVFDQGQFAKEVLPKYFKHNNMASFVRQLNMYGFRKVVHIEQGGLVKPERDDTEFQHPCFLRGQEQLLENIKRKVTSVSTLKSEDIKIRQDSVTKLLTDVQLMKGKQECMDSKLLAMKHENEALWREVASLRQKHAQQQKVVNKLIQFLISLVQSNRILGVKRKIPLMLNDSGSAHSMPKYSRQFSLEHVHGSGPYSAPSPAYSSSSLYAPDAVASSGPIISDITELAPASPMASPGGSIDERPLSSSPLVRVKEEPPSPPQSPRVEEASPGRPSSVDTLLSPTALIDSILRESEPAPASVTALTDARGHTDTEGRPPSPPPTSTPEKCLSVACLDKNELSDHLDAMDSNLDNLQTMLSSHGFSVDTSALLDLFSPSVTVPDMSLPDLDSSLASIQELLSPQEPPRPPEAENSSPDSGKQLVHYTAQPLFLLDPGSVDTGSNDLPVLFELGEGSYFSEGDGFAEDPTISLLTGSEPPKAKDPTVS
# Summary of the method: as §1
# SPIC = target: T8, SPIC (Homo sapiens, UniProt Q8N5J4 1-248); conditions: protein: recombinant; tags: N-terminal GST; dsDNA, one strand shown
# T8 sequence: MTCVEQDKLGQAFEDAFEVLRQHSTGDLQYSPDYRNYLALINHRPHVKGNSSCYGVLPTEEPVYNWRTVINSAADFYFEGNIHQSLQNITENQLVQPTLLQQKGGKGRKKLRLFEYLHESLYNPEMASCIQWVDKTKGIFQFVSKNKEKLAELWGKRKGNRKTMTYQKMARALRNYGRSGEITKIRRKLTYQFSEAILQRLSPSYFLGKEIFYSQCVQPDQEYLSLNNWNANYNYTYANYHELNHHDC
# Summary of the method: as §1
# ELF4 = ELF4 (Homo sapiens, UniProt Q99607 1-663); conditions: protein: recombinant; tags: N-terminal GST; dsDNA, one strand shown
# Chain of ELF4 (Q99607 whole entry): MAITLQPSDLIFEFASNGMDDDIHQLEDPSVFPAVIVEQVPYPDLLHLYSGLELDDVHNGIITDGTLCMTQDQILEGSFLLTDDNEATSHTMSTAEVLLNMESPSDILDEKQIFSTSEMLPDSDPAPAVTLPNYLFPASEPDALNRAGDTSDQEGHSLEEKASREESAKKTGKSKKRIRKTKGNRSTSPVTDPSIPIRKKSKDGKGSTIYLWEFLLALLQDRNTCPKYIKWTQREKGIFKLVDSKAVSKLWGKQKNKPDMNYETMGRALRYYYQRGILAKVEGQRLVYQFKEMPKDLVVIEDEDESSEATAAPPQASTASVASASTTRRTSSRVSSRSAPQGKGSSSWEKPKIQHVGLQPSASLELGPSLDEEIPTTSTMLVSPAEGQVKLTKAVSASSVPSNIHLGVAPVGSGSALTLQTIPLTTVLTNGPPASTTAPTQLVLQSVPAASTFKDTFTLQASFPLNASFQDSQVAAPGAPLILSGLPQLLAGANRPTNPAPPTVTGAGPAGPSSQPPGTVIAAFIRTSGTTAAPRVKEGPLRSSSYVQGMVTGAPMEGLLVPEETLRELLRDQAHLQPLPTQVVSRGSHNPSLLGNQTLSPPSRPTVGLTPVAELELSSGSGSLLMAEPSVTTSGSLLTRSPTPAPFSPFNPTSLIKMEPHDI
# Summary of the method: as §1
# ELK4 = target: T9, ELK4 (Homo sapiens, UniProt P28324-2 1-405); conditions: protein: recombinant; tags: N-terminal GST; dsDNA, one strand shown
# T9 sequence: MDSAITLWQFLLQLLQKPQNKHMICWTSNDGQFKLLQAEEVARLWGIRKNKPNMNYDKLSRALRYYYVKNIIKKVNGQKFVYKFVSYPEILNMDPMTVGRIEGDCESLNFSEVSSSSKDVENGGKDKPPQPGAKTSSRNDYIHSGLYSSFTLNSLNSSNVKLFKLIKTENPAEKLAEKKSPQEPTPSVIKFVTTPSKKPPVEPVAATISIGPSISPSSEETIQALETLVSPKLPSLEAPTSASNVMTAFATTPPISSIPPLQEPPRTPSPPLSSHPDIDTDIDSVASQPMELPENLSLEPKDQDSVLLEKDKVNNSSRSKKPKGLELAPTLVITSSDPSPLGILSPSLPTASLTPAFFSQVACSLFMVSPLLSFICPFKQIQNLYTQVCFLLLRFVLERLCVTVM
# Summary of the method: as §1
# ETV2 = target: T10, ETV2 (Homo sapiens, UniProt O00321 1-342); conditions: protein: recombinant; tags: N-terminal GST; dsDNA, one strand shown
# T10 sequence: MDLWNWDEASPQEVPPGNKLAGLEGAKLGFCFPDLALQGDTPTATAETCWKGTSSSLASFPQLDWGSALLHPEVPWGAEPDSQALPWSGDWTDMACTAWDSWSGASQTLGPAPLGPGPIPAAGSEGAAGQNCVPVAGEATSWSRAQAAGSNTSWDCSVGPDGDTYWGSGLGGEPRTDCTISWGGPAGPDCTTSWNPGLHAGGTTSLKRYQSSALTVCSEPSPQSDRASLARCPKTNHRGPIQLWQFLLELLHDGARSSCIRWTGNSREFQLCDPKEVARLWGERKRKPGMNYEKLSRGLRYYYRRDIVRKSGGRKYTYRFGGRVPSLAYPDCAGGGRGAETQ
# Summary of the method: as §1
# ELF3 = target: T11, ELF3 (Homo sapiens, UniProt P78545 1-371); conditions: protein: recombinant; tags: N-terminal GST; dsDNA, one strand shown
# T11 sequence: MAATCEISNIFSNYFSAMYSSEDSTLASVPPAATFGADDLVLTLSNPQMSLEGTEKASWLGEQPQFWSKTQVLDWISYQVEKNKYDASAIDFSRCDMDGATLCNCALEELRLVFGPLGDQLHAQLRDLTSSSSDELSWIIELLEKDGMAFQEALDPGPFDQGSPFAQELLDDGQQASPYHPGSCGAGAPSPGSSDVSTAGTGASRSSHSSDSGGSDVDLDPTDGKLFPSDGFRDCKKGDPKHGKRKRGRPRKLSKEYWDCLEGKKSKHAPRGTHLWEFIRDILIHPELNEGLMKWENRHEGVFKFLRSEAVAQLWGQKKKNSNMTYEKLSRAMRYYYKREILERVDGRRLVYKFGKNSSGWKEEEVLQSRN
# Summary of the method: as §1
# CRX = CRX (Homo sapiens, UniProt O43186 1-299); conditions: protein: recombinant; tags: N-terminal GST; dsDNA, one strand shown
# Chain of CRX (O43186 whole entry): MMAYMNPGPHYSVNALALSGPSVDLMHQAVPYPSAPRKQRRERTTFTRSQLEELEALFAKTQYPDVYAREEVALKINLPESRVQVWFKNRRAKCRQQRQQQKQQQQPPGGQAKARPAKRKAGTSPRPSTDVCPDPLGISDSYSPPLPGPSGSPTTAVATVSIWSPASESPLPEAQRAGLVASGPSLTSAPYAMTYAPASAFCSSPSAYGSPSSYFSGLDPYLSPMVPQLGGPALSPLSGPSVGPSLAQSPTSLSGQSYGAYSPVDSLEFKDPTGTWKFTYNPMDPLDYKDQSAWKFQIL
# Summary of the method: as §1
# ETV1 = ETV1 (Homo sapiens, UniProt P50549 1-477); conditions: protein: recombinant; tags: N-terminal GST; dsDNA, one strand shown
# Chain of ETV1 (P50549 whole entry): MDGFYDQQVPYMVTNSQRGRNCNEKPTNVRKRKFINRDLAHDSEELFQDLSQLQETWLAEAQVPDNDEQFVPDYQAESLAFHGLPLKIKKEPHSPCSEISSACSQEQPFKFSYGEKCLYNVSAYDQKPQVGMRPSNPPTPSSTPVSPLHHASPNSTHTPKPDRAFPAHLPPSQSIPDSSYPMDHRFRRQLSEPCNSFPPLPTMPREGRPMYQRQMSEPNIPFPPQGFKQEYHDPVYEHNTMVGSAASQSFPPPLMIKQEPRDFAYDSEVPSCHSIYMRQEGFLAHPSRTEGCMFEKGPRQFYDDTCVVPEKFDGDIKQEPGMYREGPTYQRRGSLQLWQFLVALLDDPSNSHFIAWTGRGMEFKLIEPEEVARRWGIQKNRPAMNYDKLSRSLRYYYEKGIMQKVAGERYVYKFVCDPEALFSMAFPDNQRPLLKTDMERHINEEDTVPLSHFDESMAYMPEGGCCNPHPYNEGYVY
# Summary of the method: as §1
sequence,measurement,setting,value
TTTACG,binding signal,FLI1,"1.39 fold enrichment (6-mer frequency, TF over GST control)"
same,binding signal,ELK1,"1.28 fold enrichment (6-mer frequency, TF over GST control)"
same,binding signal,GABPA,"1.34 fold enrichment (6-mer frequency, TF over GST control)"
same,binding signal,ERG,"1.26 fold enrichment (6-mer frequency, TF over GST control)"
same,binding signal,ELF1,"1.26 fold enrichment (6-mer frequency, TF over GST control)"
same,binding signal,EHF,"1.3 fold enrichment (6-mer frequency, TF over GST control)"
same,binding signal,SPI1,"1.33 fold enrichment (6-mer frequency, TF over GST control)"
same,binding signal,SPIB,"1.23 fold enrichment (6-mer frequency, TF over GST control)"
same,binding signal,ELK3,"1.27 fold enrichment (6-mer frequency, TF over GST control)"
same,binding signal,FEV,"1.26 fold enrichment (6-mer frequency, TF over GST control)"
same,binding signal,ETV5,"1.28 fold enrichment (6-mer frequency, TF over GST control)"
same,binding signal,HSF1,"1.32 fold enrichment (6-mer frequency, TF over GST control)"
same,binding signal,SPIC,"1.24 fold enrichment (6-mer frequency, TF over GST control)"
same,binding signal,ELF4,"1.32 fold enrichment (6-mer frequency, TF over GST control)"
same,binding signal,ELK4,"1.29 fold enrichment (6-mer frequency, TF over GST control)"
same,binding signal,ETV2,"1.33 fold enrichment (6-mer frequency, TF over GST control)"
same,binding signal,ELF3,"1.28 fold enrichment (6-mer frequency, TF over GST control)"
same,binding signal,CRX,"1.62 fold enrichment (6-mer frequency, TF over GST control)"
same,binding signal,ETV1,"1.32 fold enrichment (6-mer frequency, TF over GST control)"
